# Screens as filed in PubChem.
# A selection: hits, their analogues and other compounds. The true share with any hit is near 9.3%.
# FLuc counter: inhibits or activates purified firefly luciferase, miR-21 counter-screen. P08659. purified FLuc, Km substrates, luminescence inhibition. Potency, µM (top dose mostly 57.5 µM), without a hit: at the top dose activity change, negative = inhibition, usual class: inhibitors. hit rate 6.9% among 360,000. AID 588342;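 note: plate controls were vehicle for no effect and reference inhibitor for full effect; nearly all actives have a fitted effect of over 55% in size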
# Target sequence (P08659 whole entry, looked up): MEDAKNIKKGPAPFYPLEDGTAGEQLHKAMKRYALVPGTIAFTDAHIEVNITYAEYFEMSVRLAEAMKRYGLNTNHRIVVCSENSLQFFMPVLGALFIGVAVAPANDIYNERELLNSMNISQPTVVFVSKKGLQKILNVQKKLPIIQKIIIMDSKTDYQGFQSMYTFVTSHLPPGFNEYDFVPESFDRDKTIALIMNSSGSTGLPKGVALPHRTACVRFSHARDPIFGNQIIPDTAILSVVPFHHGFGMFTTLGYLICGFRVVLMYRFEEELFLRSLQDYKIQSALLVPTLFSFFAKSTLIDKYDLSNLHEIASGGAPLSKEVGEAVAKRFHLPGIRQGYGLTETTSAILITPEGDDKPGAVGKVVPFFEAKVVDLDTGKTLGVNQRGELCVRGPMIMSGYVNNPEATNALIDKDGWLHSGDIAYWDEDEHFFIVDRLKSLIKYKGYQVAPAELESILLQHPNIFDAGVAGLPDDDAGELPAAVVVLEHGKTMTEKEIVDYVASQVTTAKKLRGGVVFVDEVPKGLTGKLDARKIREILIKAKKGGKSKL
#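 Biochemical qHTS of compounds, final roughly 60 µM downward over six points, against 10 nM purified firefly luciferase using Km concentrations of substrates (10 uM D-luciferin, 10 uM ATP) in Tris acetate pH 7.5 buffer; luminescence output.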
# Rab9 prom act: activators of Rab9 promoter. Huh7 Rab9 promoter-luciferase reporter, luminescence, 24 h. Potency, µM (series often up to 9.22 µM), for the others: at the highest dose activation, negative = inhibition, most hits filed as activators. hit rate 2.8% among 320,000; note: % of control where 0% means no effect; nearly all actives have a fitted effect of over 60% in size
#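 Stable Rab9-luc Huh7, 1500 cells/well, 2 h settle; cmpd in DMSO, 24 h, 37 °C/5% CO2; luciferase reagent 10 min RT; luminescence.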
# ELG1 genotoxic: induces genotoxicity in HEK293T cells with luciferase-tagged ELG1; HEK293T ELG1-luciferase reporter, luminescence, 16 h; Potency, µM (top dose mostly 46 µM), for inactives: at the highest dose activity change, positive = activation, hits mostly activators; hit rate 1.3% among 330,000; AID 504466; note: % of control where 0% means no effect; nearly all actives have a fitted effect of over 60% in size
#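 Genotoxic stress is detected as increased luminescence from luciferase-tagged ELG1 in HEK293T cells, measured with ONE-Glo after a 16 hr treatment at 37 °C.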
# NPC1 prom act: NPC1 promoter activation | Potency, µM (top dose mostly 9.22 µM), without a hit: at the highest dose activation, actives largely listed as activators | hit rate 2.4% among 320,000 | AID 485313 | Huh7 NPC1 promoter luciferase reporter, 24 h; note: % of control where 0% means no effect; nearly all actives have a fitted effect of over 60% in size
#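 In 1536-well qHTS, Huh7 cells harboring an NPC1 promoter–luciferase construct received compound for 24 h; activation was quantified by luminescence following luciferase reagent addition.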
# SMN2 splice enh: enhancers of SMN2 splice variant expression; HEK293 SMN2-luciferase splicing reporter, luminescence, 30-36 h; Potency, µM (top dose mostly 46.1 µM), inactives show top-dose activity change, positive = activation, hits mostly activators; hit rate 2.8% among 210,000; AID 1458; note: % of control where 0% means no effect; nearly all actives have a fitted effect of over 55% in size
#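 HEK293 cells carry an SMN2 minigene-luciferase reporter in which exon 7 inclusion puts luciferase in frame. Cells were seeded at 2000 cells/well, attached for 10-12 hours, then exposed to compounds for 30-36 hours at 37C before ONE-Glo luminescence.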
# ELG1 repair inh: inhibitors of ELG1-dependent DNA repair in HEK293T cells; HEK293T ELG1-luciferase reporter, luminescence, 16 h; DNA damage induced by 5-fluorouridine; Potency, µM (titrated, usually from 46.1 µM), inactives show at the top dose activity change, negative = inhibition, actives largely listed as inhibitors; hit rate 2.3% among 330,000; AID 504467; note: % is set by controls: 0 for no effect and ±100 for the full control effect; nearly all actives have a fitted effect of over 55% in size
#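 Cells (2,000 per well) received 5-fluorouridine plus test compound or DMSO and were incubated 16 hr at 37 °C, 5% CO2. Luciferase activity was read by luminescence 30 min after ONE-Glo addition; signal suppression marked inhibition of damage-induced ELG1 function.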
# Numbers without * were called inactive; ? = inconclusive; / = no result given; [ ] = dose if it differs, or a comment. Calls come from the whole dose curve; as a rule, active = well fitted curve in the direction sought with a large enough effect; inconclusive = small, poorly fitted or top-dose-only effect, or another doubt; inactive = no such curve, though single readings can be large; an effect the other way counts as inactive or inconclusive. Potency is the fitted concentration of half-maximal effect.
SMILES,FLuc counter,Rab9 prom act,ELG1 genotoxic,NPC1 prom act,SMN2 splice enh,ELG1 repair inh
COc1cccc(OCc2cc(C(=O)NCCc3cccc(C)n3)no2)c1,3%,-2%,0%,-3%,/,-3%
COc1ccc(-n2c(C)cc(C(=O)Cn3nc(C(=O)O)c4ccccc4c3=O)c2C)cc1,24µM*,1%,-2%,-1%,-28%,-16%
Oc1ccc(N2Cc3ccccc3C2)cc1,-6%,10%[1.84 µM],3%,-1%,/,17%
c1cncc(Nc2nc(-c3cccs3)cs2)c1,19µM*,3.2µM*,9.2µM*,?,11µM*,?
Cc1cccc(NC(=O)/C(C#N)=C/c2ccc(C)o2)c1,9.5µM*,/,/,/,13µM*,/
O=C(COC(=O)/C=C/c1ccc(C(F)(F)F)cc1)NCCC1=CCCCC1,-1%,6%,1%,-4%,/,2%
CCOc1cc(NC(=S)NCCCN(C)C)c(OCC)cc1NC(=O)c1cccs1,1%,-7%,0%,-3%,1%,3%
Cc1cc2nc(-c3ccco3)cc(C(F)(F)F)n2n1,8%,1%,-5%,-5%,3%,?
COc1cc(C(=O)Nc2nc(-c3ccc(C)cc3)cs2)ccc1OCC(=O)N1CCOCC1,?,29%,-11%,13%,-42%,21µM*
COc1cc(/C=N/NC(=S)Nc2cccc(C(=O)O)c2)cc(OC)c1OC,24µM*,-1%,2%,1%,?,14%
CC(=O)n1c2ccccc2c2nc3ccccc3nc21,?,2.8µM*,?,3.2µM*,/,?
COc1ccc([C@H]2CC(=O)C=C(c3cccc(C#N)c3)C2)cc1,1%,-7%,-2%,-3%,/,?
COc1cc(OC)cc(C(=O)Nc2ccc(NC(=O)c3ccco3)c(C)c2)c1,12µM*,15%,?,20%,/,?
Cc1ccc(-c2noc(CSc3ccccc3)n2)cc1,2.1µM*,1.8µM*,7.3µM*,1.8µM*,?,?
CCOc1ccc(NC2=C(Cl)C(=O)N(C3CCCCC3)C2=O)cc1,4%,-5%,0%,4%,-12%,9%
Cc1cc(NC(C)c2ccccc2)n2ncc(-c3ccccc3)c2n1 (configuration not stated),12µM*,4µM*,?,2.5µM*,/,?
Cc1ccc(OCCn2cc(/C=C/C(=O)O)c3ccccc32)cc1,-14%,-8%,2%,1%,/,3%
O=S(=O)(O)c1cc2oc(-c3ccccc3)nc2c2ccccc12,9.5µM*,22%,-4%,16%,/,0%
Cc1oc(-c2ccccc2)cc1C(=O)Nc1ccc(N(C)C)cc1,13µM*,0%,0%,0%,-30%,-22%
NC(=Nc1ccccc1)NC(=O)c1nc(Cl)c(N)nc1N,/,?,/,?,14µM*,/
O=C1C=C(Nc2ccccc2C(=O)O)c2ccccc2C1=O,?,-4%,-15%,-7%,/,26µM*
COc1cc(S(=O)(=O)n2nc(C)cc2C)ccc1Cl,0%,-1%,0%,1%,/,-3%
COc1cccc(Nc2nc(-c3sc(N)nc3C)cs2)c1,13µM*,?,?,25%,?,?
O=C(O)CN1C(=O)/C(=C\C(Br)=C\c2ccccc2)SC1=S,9.5µM*,14%,?,8%,/,?
O=C(NCCc1ccc(O)cc1)c1ccc(Cl)cc1,12µM*,?,?,?,32µM*,?
SMILES,FLuc counter,Rab9 prom act,ELG1 genotoxic,NPC1 prom act,SMN2 splice enh,ELG1 repair inh
Cn1c(=O)[nH]c(=O)c2c1nc(N1CCNCC1)n2Cc1ccccc1,13%,0%,0%,-1%,/,1%
c1ccc(OCCOc2ncnc3ccccc23)cc1,?,4µM*,?,3.5µM*,3%,?
Cc1sc2c(c1C)C(=O)NC(c1cccc(O)c1)N2 (configuration not stated),15µM*,8%,3%,0%,?,?
COC(=O)C(NC(C)=O)(Nc1cc(C)ccn1)C(F)(F)F (configuration not stated),-1%,0%,-2%,0%,/,3%
C/C(=N\NC(=O)c1cc(-c2ccc(Cl)s2)[nH]n1)c1ccncc1,-16%,3%,-5%,2%,/,0%
COCCn1c(=NC(=O)c2ccc(S(=O)(=O)N3CCc4ccccc4C3)cc2)sc2cc(S(N)(=O)=O)ccc21,2%,-9%,0%,-3%,-15%,3%
COc1cc(OC)cc(C(=O)Nc2cc(NC(=O)c3ccco3)ccc2OC)c1,?,14%,-2%,-2%,-26%,21µM*
Cc1ccc(S(=O)(=O)N(C)CC(=O)Nc2cc(C)ccn2)cc1,?,1%,10µM*,-2%,/,?
Cc1ccc(C)c(N2CCN(C(=O)c3cccn3-c3nnc(N4CCCCC4)s3)CC2)c1,-14%,/,/,/,/,/
COc1cc(C2CC(=O)c3cnc(NC(=O)COc4ccccc4)nc3C2)cc(OC)c1OC (configuration not stated),0%,-9%,0%,2%,-12%,-3%
O=[N+]([O-])c1cccc(N=Cc2sc3ccccc3c2O)c1,?,?,?,26%,9%,?
C/C(=N\NC(=O)c1cc(C)oc1C)c1ccc2c(c1)OCO2,?,?,11%,18%,12%,?
CCN(CCn1cccn1)C(=O)c1cc(COc2ccc(F)cc2Cl)on1,?,-3%,0%,-1%,-7%,0%
Cc1cccc(NC(=O)c2ccc(NC(=O)c3ccccc3Br)cc2)c1,-17%,-1%,-15%,2%,/,?
COc1ccc(CCNc2cc(C)nc3c(-c4ccccc4)c(C)nn23)cc1OC,-2%,3%,-4%,0%,-26%,21µM*
O=C(NNc1ccc([N+](=O)[O-])cc1)c1ccccc1Cl,4%,1%,2%,-3%,-14%,4%
CS(=O)(=O)N1CCN(c2ccccc2NC(=O)c2ccc([N+](=O)[O-])o2)CC1,1%,-1%,-13%,-7%,-18%,23µM*
COc1cc2ccccc2cc1C(=O)Nc1ccc(Br)cn1,?,1.8µM*,?,1.6µM*,/,?
O=C(/C=C/c1ccco1)NC(=S)Nc1nc(-c2ccc(Cl)cc2)cs1,2%,-8%,-1%,-16%,/,21%
COc1ccc(CCN2CC(C(=O)NCCc3cn[nH]c3)CCC2=O)cc1 (configuration not stated),0%,-13%,3%,0%,/,9%
OCC1(Cc2ccccc2)CCN(C2CCN(c3ccccc3F)CC2)CC1,-1%,-22%,-4%,2%,/,?
Cc1ccc(NS(=O)(=O)c2ccc(NC(=O)C(C)Sc3ccc(Cl)cc3)cc2)c(C)c1 (configuration not stated),1%,-8%,-12%,-3%,-26%,21µM*
Cc1ccc(CNCC(O)(c2ccccc2)c2ccccc2)cc1,-16%,-5%,-2%,2%,/,-22%
Nc1ncc(-n2cncn2)c(-c2ccccc2)n1,-1%,-3%,-4%,1%,-4%,-3%
Cc1cc(=O)oc(C)c1C(=O)OCC(=O)c1ccc(Cl)cc1,12µM*,27%,5%,18%,-14%,?
